Screening data as filed in PubChem.
HPGD block: HPGD (human) dehydrogenase inhibition; Potency, µM, hits mostly inhibitors; P15428; purified HPGD, NADH fluorescence kinetic, PGE2 substrate; 150,000 tested, 4.3% active
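NADH formation kinetics: reaction with 30 uM PGE2 and 1 mM NAD+ (final), 20 nM enzyme, Tris-HCl pH 8 with Tween 20, after 15 min compound preincubation at room temperature. Fluorescence change, last versus first of five reads.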
IMPase inh: IMPase inhibition in cells. P97697. AID 901. CHO-M1 cells, IP1 accumulation, HTRF TR-FRET ratio. 120,000 tested, under 10 active. inhibition (IP1 accumulation), % at 46.1 µM; active = well fitted curve in the direction sought with a large enough effect in the signal ratio, not every such curve was filed as active; inconclusive = small, poorly fitted or top-dose-only effect, or a change in a side signal; inactive = no such curve, though single readings can be large or run the other way; the % refers to the signal ratio;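 note: cells stimulated with carbachol in lithium chloride buffer; higher means more IMPase inhibition seen as more IP1 and lower FRET ratio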
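CHO-M1 cells (CHO stably expressing M1 receptor), compound up to 46 uM final, stimulated with carbachol (50 uM as added) in buffer with 50mM LiCl, pH 7.4, 30 min at 37C. Cytosolic IP1 read by TR-FRET; AC50 from Hill fits.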
ALDH1A1 block: ALDH1A1 (human) enzyme inhibition; Potency, µM (series often up to 75.3 µM), actives largely listed as inhibitors; Purified ALDH1A1, NADH fluorescence, propionaldehyde substrate; AID 1030; P00352; 220,000 tested, 7.3% active
Target sequence (P00352 whole entry, looked up): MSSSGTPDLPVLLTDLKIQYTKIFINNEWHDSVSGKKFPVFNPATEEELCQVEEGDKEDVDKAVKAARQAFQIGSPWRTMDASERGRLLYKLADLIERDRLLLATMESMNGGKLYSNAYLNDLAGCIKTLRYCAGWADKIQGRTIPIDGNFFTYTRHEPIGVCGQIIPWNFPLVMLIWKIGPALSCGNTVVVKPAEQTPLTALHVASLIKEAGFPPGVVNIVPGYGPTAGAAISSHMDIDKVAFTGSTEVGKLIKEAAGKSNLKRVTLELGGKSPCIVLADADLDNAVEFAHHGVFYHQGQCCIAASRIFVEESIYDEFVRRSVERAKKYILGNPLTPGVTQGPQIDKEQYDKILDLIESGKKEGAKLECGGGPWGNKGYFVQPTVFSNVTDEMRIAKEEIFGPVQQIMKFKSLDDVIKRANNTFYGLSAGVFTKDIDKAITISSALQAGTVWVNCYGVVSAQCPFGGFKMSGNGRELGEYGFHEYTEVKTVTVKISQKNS
Numbers stand for hits; [ ] = dose if it differs, or a comment. An excerpt weighted towards active compounds, which were near 9% of everything screened. Unless noted, calls come from the whole dose curve; as a rule, active = well fitted inhibition curve with a large enough effect (not every such curve was filed as active); inconclusive = small, poorly fitted or top-dose-only effect, or another doubt; inactive = no such curve, though single readings can be large or run the other way.

`COc1cc(-c2[nH]ncc2CN2CCCC2c2nonc2C)cc(OC)c1OC` (stereo not drawn) gave ALDH1A1 block inactive.
`C/C(=N/NC(=O)CNc1ccc(C)cc1)c1ccc(Br)s1` gave HPGD block inactive, IMPase inh inactive and ALDH1A1 block 14.1µM.
O=C(Cc1ccc(Cl)cc1)NC1CC1 was read as ALDH1A1 block inactive.
O=C(/C=C/c1ccc(Br)o1)NCc1ccccc1 was read as ALDH1A1 block 6.3µM.
Cc1cc(N2C(=O)C(O)=C(C(=O)c3ccco3)C2c2ccc(O)cc2)no1 (stereo not drawn) was read as HPGD block inactive, IMPase inh inactive and ALDH1A1 block inactive.
Screening CC1=CC(C)(C)N(C(=O)CSc2ncn[nH]2)c2ccccc21 returned HPGD block inactive, IMPase inh inactive and ALDH1A1 block 13µM.
`C[N+]1(CN2C(=O)C3C4C=CC(C4)C3C2=O)CCCCC1` (stereo not drawn) gave ALDH1A1 block inactive.
`O=C1CN(C(=O)CSc2nnc(Nc3ccccc3)s2)c2ccccc2N1` gave HPGD block 2.24µM and ALDH1A1 block 28.2µM.
`CC1=C(C(=O)Nc2ccc(C)cc2)C(c2ccccc2Cl)n2nnnc2N1` (stereo not drawn) gave IMPase inh inactive.
CCN(CC)S(=O)(=O)c1ccc(OC)c(NC(=S)Nc2cccc(C)c2)c1 was read as HPGD block inactive and ALDH1A1 block 11.2µM.
`CCCn1nnnc1SCC(=O)N1CCN(C(=O)c2ccco2)CC1` gave HPGD block inactive, IMPase inh inactive and ALDH1A1 block inconclusive.
For NC(=O)c1ccsc1NC(=O)c1coc2ccccc2c1=O the results were ALDH1A1 block inactive.
For O=C(Nc1ccc2c(c1)OCCO2)C1CCN(C(=O)c2ccc(Br)cc2)CC1 the results were HPGD block inactive, IMPase inh inactive and ALDH1A1 block inconclusive.
Screening OCC(O)/C=N/Nc1nc2ccccc2s1 (stereo not drawn) returned ALDH1A1 block inactive.
Screening C=CCN1C(=O)C(Cc2ccc(SC(F)F)cc2)SC1=Nc1ccc(C(=O)O)cc1 (stereo not drawn) returned ALDH1A1 block 10µM.
For Oc1ccc(Br)cc1-c1cc(-c2ccc(Cl)cc2)n[nH]1 the results were HPGD block inconclusive, IMPase inh inactive and ALDH1A1 block inactive.
For COC(=O)c1sc2nc(C)c([N+](=O)[O-])c(C)c2c1N the results were HPGD block inactive and ALDH1A1 block inactive.
`COc1cc(/C=N/NC(=O)c2ccc(CN(C)S(=O)(=O)c3ccc(C)cc3)cc2)ccc1O` gave ALDH1A1 block inactive.
Screening Cc1ccc(CNc2ccc(S(=O)(=O)N3CCOCC3)cc2[N+](=O)[O-])cc1 returned HPGD block inactive, IMPase inh inactive and ALDH1A1 block inactive.
For Cc1c(NC(=O)CSc2nnnn2-c2ccc(F)cc2)c(=O)n(-c2ccccc2)n1C the results were ALDH1A1 block inactive.
Cc1cccc2c1N(CCOc1ccc(C(C)(C)C)cc1)C(=O)C2=O was read as HPGD block inactive, IMPase inh inactive and ALDH1A1 block 0.5µM.
`O[C@H](CCCN1CCN(c2ncc(F)cn2)CC1)c1ccc(F)cc1` gave HPGD block inactive, IMPase inh inactive and ALDH1A1 block inactive.
For CCOc1ccc(N2C(=O)CC(N3CCN(C(=O)c4ccco4)CC3)C2=O)cc1 (stereo not drawn) the results were HPGD block inactive, IMPase inh inactive and ALDH1A1 block 8.91µM.
`CCc1ccc(OCC(=O)Nc2ncn[nH]2)cc1` gave ALDH1A1 block inactive.
Screening CCOC(=O)C1CCN(C(=O)c2ccc3c(c2)OCO3)CC1 returned HPGD block inactive, IMPase inh inactive and ALDH1A1 block inactive.
O=C(c1cc(-c2cccs2)on1)N1CCOCC1 was read as HPGD block inactive, IMPase inh inactive and ALDH1A1 block inactive.
O=C(CCS(=O)(=O)c1cccc2nsnc12)NCc1ccccc1 was read as HPGD block inactive, IMPase inh inactive and ALDH1A1 block inconclusive.
S=c1[nH]ncn1/N=C/c1ccc(Br)cc1 was read as HPGD block 22µM, IMPase inh inactive and ALDH1A1 block 32µM.
`CC1CCCCC1NC(=O)c1cn(C)c2ccc(S(=O)(=O)N3CCCC3)cc2c1=O` (stereo not drawn) gave HPGD block inactive, IMPase inh inactive and ALDH1A1 block 13µM.
`O=C(Cc1ccccc1)NS(=O)(=O)c1ccc(N=NN2CCOCC2)cc1` gave ALDH1A1 block inactive.
CCCCC(=O)c1c(O)c2ccccc2oc1=O was read as HPGD block inactive, IMPase inh inactive and ALDH1A1 block inactive.
For CCc1nnc(NC(=O)C2CCCO2)s1 (stereo not drawn) the results were ALDH1A1 block inactive.
Cc1cc(NS(=O)(=O)c2ccc(NC(=S)NC(=O)c3ccccc3)cc2)no1 was read as HPGD block inactive, IMPase inh inactive and ALDH1A1 block inconclusive.
For COc1cc(NC(=O)C2CCCCC2)c(OC)cc1NC(=O)CCC(=O)NCc1ccco1 the results were HPGD block inactive, IMPase inh inactive and ALDH1A1 block inactive.
For COc1ccccc1CCn1c(=O)c(C)nc2cncnc21 the results were HPGD block inactive and ALDH1A1 block inactive.
For COc1ccc2c(c1)CCc1c(-c3noc4c3CCc3cc(OC)ccc3-4)noc1-2 the results were HPGD block inactive and ALDH1A1 block inactive[13.5 µM].
`COc1ccc(-c2nc3cnc(Nc4cccc(OC)c4)nc3n(CCC#N)c2=O)cc1` gave HPGD block inactive and ALDH1A1 block inactive.
For Cc1ccccc1C(=O)N1CCC(C(=O)Nc2ccc3c(c2)OCO3)CC1 the results were HPGD block inactive and ALDH1A1 block inactive.
For Cc1cc(NC(=O)CSc2nncn2-c2ccccc2)no1 the results were ALDH1A1 block inactive.
`C=C1Cn2c(nnc2-c2ccc(Cl)cc2)S1` gave HPGD block inactive, IMPase inh inactive and ALDH1A1 block inactive.
Screening CCN(CC)C(=O)CSc1nc(C)cc(-c2cccs2)c1C#N returned HPGD block inactive, IMPase inh inactive and ALDH1A1 block 13µM.
For COc1ccc(NS(=O)(=O)c2ccc(OC)c3ccccc23)cn1 the results were HPGD block inactive, IMPase inh inactive and ALDH1A1 block 7.1µM.
Screening O=C(NC1CCCc2ccccc21)C1CCN(S(=O)(=O)c2ccccc2F)CC1 (stereo not drawn) returned HPGD block inactive and ALDH1A1 block inconclusive.
Screening c1ccc(CCNc2c3c(nc4ncnn24)CCC3)cc1 returned HPGD block 17.8µM, IMPase inh inactive and ALDH1A1 block 3.55µM.
Screening N#Cc1ccc(CN2CC3(CCN(C(=O)c4ccncc4)CC3)C2)cc1 returned HPGD block inactive and ALDH1A1 block inactive.
Screening COc1ccc(C(=O)N2CCN(C(=O)COc3ccc(Br)cc3)CC2)cc1OC returned IMPase inh inactive.
